# Yp Topo-I inh: Y. pestis Topo-I inhibition via cleavage products; actives 0.064% (n = 360,000); Y. pestis Topo-I cleavage product accumulation, plate reader; activity, % at 10 µM; in the data active = activity above about 50%, passing the limit was not always enough
# TcdB GH inh: blocks C. difficile toxin B glycohydrolase activity | inhibition, % at 9.99 µM | AID 652162 | actives 0.24% (n = 350,000) | TcdB glycohydrolase enzymatic assay, plate reader; in the data active = inhibition above about 10%
# Target sequence (P18177 whole entry, looked up): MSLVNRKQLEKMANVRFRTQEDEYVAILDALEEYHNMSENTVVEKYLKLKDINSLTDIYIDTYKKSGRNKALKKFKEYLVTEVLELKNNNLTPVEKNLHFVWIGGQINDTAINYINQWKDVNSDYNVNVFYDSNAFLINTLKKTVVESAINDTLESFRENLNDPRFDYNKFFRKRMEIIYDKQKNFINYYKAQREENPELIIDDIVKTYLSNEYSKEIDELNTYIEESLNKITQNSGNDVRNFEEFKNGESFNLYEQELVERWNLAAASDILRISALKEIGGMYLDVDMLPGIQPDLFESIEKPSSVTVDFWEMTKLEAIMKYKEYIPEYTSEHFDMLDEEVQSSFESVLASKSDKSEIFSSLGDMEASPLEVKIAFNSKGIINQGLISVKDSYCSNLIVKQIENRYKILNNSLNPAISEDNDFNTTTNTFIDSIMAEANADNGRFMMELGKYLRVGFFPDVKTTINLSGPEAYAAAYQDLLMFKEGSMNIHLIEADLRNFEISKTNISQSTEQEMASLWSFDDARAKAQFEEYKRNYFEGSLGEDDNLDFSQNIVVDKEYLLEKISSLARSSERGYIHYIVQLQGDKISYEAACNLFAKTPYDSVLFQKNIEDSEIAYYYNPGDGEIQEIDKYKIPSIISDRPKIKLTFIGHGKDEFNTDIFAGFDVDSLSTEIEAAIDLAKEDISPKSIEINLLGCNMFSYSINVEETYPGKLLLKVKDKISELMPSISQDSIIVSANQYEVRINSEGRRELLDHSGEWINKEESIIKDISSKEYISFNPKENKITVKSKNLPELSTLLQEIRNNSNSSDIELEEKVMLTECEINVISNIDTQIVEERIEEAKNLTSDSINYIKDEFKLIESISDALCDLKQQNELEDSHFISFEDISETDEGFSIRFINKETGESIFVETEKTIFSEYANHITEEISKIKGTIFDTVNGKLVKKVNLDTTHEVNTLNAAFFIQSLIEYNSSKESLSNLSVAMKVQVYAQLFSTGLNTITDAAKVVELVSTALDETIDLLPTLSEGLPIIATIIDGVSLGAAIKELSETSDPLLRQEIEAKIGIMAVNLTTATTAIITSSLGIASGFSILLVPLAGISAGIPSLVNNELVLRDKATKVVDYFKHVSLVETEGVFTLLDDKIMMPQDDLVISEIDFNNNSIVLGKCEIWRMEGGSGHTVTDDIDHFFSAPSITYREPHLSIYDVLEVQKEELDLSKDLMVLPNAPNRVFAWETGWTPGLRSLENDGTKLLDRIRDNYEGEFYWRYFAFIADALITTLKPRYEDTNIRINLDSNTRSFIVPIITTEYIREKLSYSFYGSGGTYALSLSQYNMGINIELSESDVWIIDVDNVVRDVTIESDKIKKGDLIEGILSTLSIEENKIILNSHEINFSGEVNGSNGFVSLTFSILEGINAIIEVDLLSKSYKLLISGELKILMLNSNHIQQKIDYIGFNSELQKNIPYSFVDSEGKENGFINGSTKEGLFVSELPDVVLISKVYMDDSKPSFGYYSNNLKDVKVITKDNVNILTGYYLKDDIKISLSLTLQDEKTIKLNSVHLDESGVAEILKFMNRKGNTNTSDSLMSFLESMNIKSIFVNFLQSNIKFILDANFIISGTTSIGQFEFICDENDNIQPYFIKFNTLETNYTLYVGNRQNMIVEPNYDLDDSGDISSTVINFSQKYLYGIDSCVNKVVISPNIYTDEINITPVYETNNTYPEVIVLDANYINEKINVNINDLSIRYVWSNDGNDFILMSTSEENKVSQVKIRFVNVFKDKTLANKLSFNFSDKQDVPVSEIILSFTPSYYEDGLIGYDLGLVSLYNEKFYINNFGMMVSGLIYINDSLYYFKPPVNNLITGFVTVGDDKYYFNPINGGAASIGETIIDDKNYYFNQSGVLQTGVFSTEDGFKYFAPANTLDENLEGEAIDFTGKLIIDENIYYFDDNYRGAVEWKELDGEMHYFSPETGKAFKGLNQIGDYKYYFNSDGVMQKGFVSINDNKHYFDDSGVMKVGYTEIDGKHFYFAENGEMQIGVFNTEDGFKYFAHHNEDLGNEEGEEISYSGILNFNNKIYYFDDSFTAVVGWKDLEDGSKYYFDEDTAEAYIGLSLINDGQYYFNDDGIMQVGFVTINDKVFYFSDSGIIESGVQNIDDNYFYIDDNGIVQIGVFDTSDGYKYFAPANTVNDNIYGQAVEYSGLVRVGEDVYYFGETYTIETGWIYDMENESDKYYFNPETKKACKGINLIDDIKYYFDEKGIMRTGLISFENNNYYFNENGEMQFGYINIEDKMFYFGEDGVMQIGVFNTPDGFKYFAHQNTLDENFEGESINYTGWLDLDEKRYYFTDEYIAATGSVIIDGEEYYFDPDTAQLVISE
# FadD28 FP inh: M. tuberculosis FadD28 bisubstrate binding inhibition; actives 0.22% (n = 360,000); inhibition, % at 12.5 µM; AID 588549; FadD28 bisubstrate probe binding, fluorescence polarization; in the data active = inhibition above about 8.5%, passing the limit was not always enough
# Mtb BioA inh: inhibitors of Mycobacterium tuberculosis BioA enzyme; inhibition, % at 9.99 µM; purified M. tuberculosis BioA enzyme, plate reader; AID 602481; actives 0.096% (n = 360,000); in the data active = inhibition above about 40%
# * marks the source's active call; other numbers are inactive results; ? = inconclusive; . = no result shown. The list is not random: actives were taken first. Their share in the collection is about 0.45%.
SMILES,Yp Topo-I inh,TcdB GH inh,FadD28 FP inh,Mtb BioA inh
CCN1/C(=C2\OC(=S)N(C)C2=O)Sc2ccccc21,2,.,1,-3
O=C(NCc1ccccc1)c1ccc2c(=O)[nH]c3c(C(=O)NCC4CCCO4)sc(=S)n3c2c1 (configuration not stated),4,0,23*,2
Cc1ccc(C)c(C(=O)CN2C(=O)C(=O)N(C3CCCC3)C2=O)c1,0,0,?,0
CNC[C@H]1Oc2ncc(Br)cc2C(=O)N([C@H](C)CO)C[C@@H]1C,.,.,.,-1
CC1(C)CC(=O)C(C=Nc2ccc(O)cc2)=C(O)C1,0,32*,-3,-2
CCCNC(=O)Nc1ccc2c(c1)OC[C@H](C)N(C(=O)CC)C[C@@H](C)[C@H](OC)CN(C)C2=O,.,0,.,0
O=C(NCCO)C(=O)NCC1CCCN1S(=O)(=O)c1cccs1 (configuration not stated),-4,2,-4,-2
COCC(=O)N1C[C@H](C)[C@H](OC)CN(C)C(=O)c2cc(NC(=O)NC(C)C)ccc2OC[C@@H]1C,.,-1,.,-1
CSc1ccc(CN(C)C(=O)c2cc(=O)c3ccccc3o2)cc1,28,1,-5,1
CC(=O)N(c1ccccc1C)S(=O)(=O)c1ccc(Cl)cc1,-5,11*,-1,.
CC(=O)Nc1cccc(NC(=O)c2ccc(Br)cc2)c1,-2,10*,-1,7
COc1ccc(NC(=O)CSc2ccc([N+](=O)[O-])cc2)cc1S(=O)(=O)N1CCOCC1,-2,1,12*,.
COc1ccc(C(=O)C2CCCN(C(=O)c3ccnn3C)C2)c(C)c1 (configuration not stated),1,2,2,7
C[C@H](NC(=O)C[C@@H]1C[C@H]2c3cc(NC(=O)C4CCC4)ccc3O[C@H]2[C@@H](CO)O1)c1ccccc1,.,0,.,-1
C=CCNc1n[nH]c(=S)s1,-3,15*,1,-1
CN(CCc1ccccn1)C(=O)CCC1CCCN(C(=O)c2cscn2)C1 (configuration not stated),-5,0,1,.
O=C(Nc1cccc(F)c1)N1C[C@H]2[C@@H](c3ccccc31)[C@H](CO)N2C(=O)Cc1ccccn1,.,-1,.,-2
C[C@H]1CN([C@@H](C)CO)C(=O)c2cc(C#Cc3ccc(F)cc3)cnc2O[C@H]1CN(C)Cc1ccccn1,.,1,.,2
COc1ccccc1CNC(=O)CN(c1ccc(C)cc1)S(=O)(=O)c1c(C)n[nH]c1C,6,31*,-2,3
CCCNC(=O)C[C@H]1CC[C@@H]2[C@@H](COc3ccc(NC(=O)c4ccc(Cl)cc4)cc3C(=O)N2C)O1,.,13*,.,1
O=C(O)c1[nH]c2ccccc2c1C(c1cc(Cl)cc([N+](=O)[O-])c1O)c1c(C(=O)O)[nH]c2ccccc12,-11,0,56*,1
Cc1nn(C2CC(O)C(O)C(CO)O2)c(=O)[nH]c1=O (configuration not stated),1,13*,-3,.
CCOC(=O)Cn1c(S(=O)(=O)Cc2ccc(F)cc2)nc(-c2ccccc2)c1-c1ccccc1,52*,.,0,0
N#C[C@@H]1[C@@H](c2ccccc2-c2ccccc2)[C@H](CO)N1C(=O)Cc1ccccc1,.,2,.,.
CN=c1scc(-c2ccccc2F)n1/N=C/c1ccc(O)c(O)c1O,-12,-6,9.1*,-2
SMILES,Yp Topo-I inh,TcdB GH inh,FadD28 FP inh,Mtb BioA inh
COc1ccc(NC(=O)Nc2ccc3c(c2)C(=O)N([C@H](C)CO)C[C@H](C)[C@@H](CN(C)C(=O)Nc2c(C)noc2C)OCCCC[C@@H](C)O3)cc1,.,1,.,-4
O=C(Cc1ccccc1)Nc1ccc(S(=O)(=O)N2CCCC2)cc1,2,1,-3,0
CC1=C(C#N)C(=O)NC(=O)/C1=C\c1ccc(-c2cc(C)c(C)cc2[N+](=O)[O-])o1,2,0,15*,3
O=C(N/N=C/c1cc(Br)c(O)c(Br)c1O)c1ccc2c(c1)OCCO2,-22,0,12*,-1
Nc1cc(N)cc(C(=O)OCC(=O)Nc2cc(S(=O)(=O)N3CCCCC3)ccc2Cl)c1,-11,11*,-5,-1
O=C(OCC(=O)c1c[nH]c2ccccc12)c1ccc([N+](=O)[O-])s1,-18,0,-1,2
CN1C(=O)c2cc(NC(=O)c3cccc(F)c3)ccc2OC[C@@H]2O[C@@H](CC(=O)NCC3CCCCC3)CC[C@@H]21,.,10*,.,-1
CC(CCC(C)C(C)(C)C)[C@@H]1CC[C@H]2C3C[C@H](OS(O)(=S)=S)[C@H]4C[C@H](OS(O)(=S)=S)[C@@H](OS(O)(=S)=S)C[C@]4(C)[C@H]3CC[C@]12C (some centres not stated) (tested in a mixture with another compound),5,.,65*,23
CCOC(=O)C1CCN(Cc2cccc(Oc3ccc(Cl)cc3)c2)CC1,16,1,-2,-2
CCC(=O)N1CC2(C1)CN(S(C)(=O)=O)[C@H](CO)c1[nH]c3cc(OC)ccc3c12,.,-1,.,.
O=C(COc1ccc(/C=N/NC(=O)c2ccc(O)cc2)cc1)Nc1cccc([N+](=O)[O-])c1,5,15*,0,.
COc1cc2c(c(OC)c1O)C(=O)CO2,2,-4,-4,-1
Cc1noc(C)c1NC(=O)Nc1ccc2c(c1)C(=O)N([C@H](C)CO)C[C@H](C)[C@H](CN(C)Cc1ccccc1)OCCCC[C@H](C)O2,.,0,.,4
COc1ccc(NC(=O)c2ccc(N(C)S(C)(=O)=O)cc2)cc1OC,0,0,-2,17
O=C(Cc1coc2cc(O)ccc12)NNC(=O)c1cccs1,-1,19*,0,-2
COc1ccc(CNC(=O)Cc2cn(C)c3ccccc23)c(OC)c1,10,28*,-1,1
CCN1/C(=C2\OC(=S)N(C)C2=O)C=Cc2ccccc21,6,11*,2,-2
O=C(O)c1cc(O)c2c(c1)[C@H]([C@H]1c3cc(C(=O)O)cc(O)c3C(=O)c3c(O[C@@H]4O[C@H](CO)[C@@H](O)[C@H](O)[C@H]4O)cccc31)c1cccc(OC3O[C@H](CO)[C@@H](O)[C@H](O)[C@H]3O)c1C2=O (some centres not stated),-30,-51,29*,3
C[C@H](CO)N1C[C@H](C)[C@H](CN(C)Cc2ccc(Oc3ccccc3)cc2)Oc2cc(-c3ccncc3)ccc2S1(=O)=O,.,17*,.,-2
Cc1cccc(OCC(=O)N/N=C\c2cn(C)c3ccccc23)c1,38,0,41*,0
COc1cc(C(=O)NC2CCN(Cc3ccccc3)CC2)cc(Cl)c1OC,2,-1,-2,0
CN=c1scc(-c2ccco2)n1/N=C/c1ccc(O)c(O)c1,-2,0,11*,.
CO[C@@H]1CN(C)C(=O)c2ccc(NS(=O)(=O)c3cn(C)cn3)cc2OC[C@H](C)N(C)C[C@H]1C,.,0,.,-1
Oc1ccc(O)c(C=NNC(=S)NC2CC3CC2C2C=CCC32)c1 (configuration not stated),-15,0,18*,0
CC(=O)Nc1ccc(S(=O)(=O)Nc2nc3ccccc3nc2Nc2ccc(C(=O)O)c(O)c2)cc1,-5,-4,25*,1
SMILES,Yp Topo-I inh,TcdB GH inh,FadD28 FP inh,Mtb BioA inh
CN1c2ccc(-c3cccc(C#N)c3)cc2[C@@H]2[C@@H](CCN2C(=O)CC2CC2)[C@H]1CO,.,.,.,15
CCCCCC(=O)Nc1cc(S(=O)(=O)O)cc2cc(S(=O)(=O)O)cc(O)c12,-9,-5,35*,.
O=C(c1cc(-c2ccncc2)nc2ccc(Br)cc12)N1CCN(c2ccccn2)CC1,35,.,-2,-1
CC(=O)Nc1cnc(-c2ccccc2O)cn1,6,12*,-3,-2
Nc1nnc(CC(=O)N/N=C/c2cc([N+](=O)[O-])cc(Br)c2O)s1,-13,1,37*,.
CC(C)NC(=O)Nc1cccc2c1O[C@@H](CN(C)S(C)(=O)=O)[C@H](C)CN([C@H](C)CO)C2=O,.,-1,.,0
Cc1cc(C)nc(NC(N)=NCCc2ccccc2)n1,16,10*,-1,2
O=C(COC(=O)CCC1CCCC1)Nc1ccccc1Br,24,0,0,-2
CO[C@H]1CN(C)C(=O)c2ccc(NC(=O)C3CC3)cc2OC[C@@H](C)N(Cc2cccc(F)c2)C[C@H]1C,.,.,.,1
